Growth data for eight compounds are collected here from PubChem BioAssay (NCI).

This is part of a sample that, as a whole, favours compounds with a hit. Of some 83,000 tested, about 20% had one in any assay.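 Single-concentration screen, 48 h exposure, 96-well plates. Endpoint: percent growth. Below 10 = active.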 A number with no mark means an inactive call. Activity calls are given as the source filed them.

Some test systems named below: DU-145 prostate; K-562 leukemia; MALME-3M melanoma; MDA-MB-231 breast; RXF 393 renal; SF-268 CNS; SF-295 CNS; SF-539 CNS; UACC-257 melanoma; M14 melanoma; HCT-15 colon; HT29 colon; SNB-75 CNS; SNB-19 CNS; U251 CNS; PC-3 prostate; SK-MEL-5 melanoma; UACC-62 melanoma; LOX IMVI melanoma; SK-MEL-28 melanoma.
What all share (assay): NCI-60 one-dose screen, 48 h (100 = growth as untreated, 0 = no growth, -100 = all killed)
Holding throughout (conditions): 10 µM unless noted

Turning to `N#Cc1cccc(F)c1`, the growth in the experiment on DU-145 prostate is 125%; with K-562 leukemia, 94.4%; with MALME-3M melanoma, 110%; in the experiment on MDA-MB-231 breast, 101%; in the experiment on RXF 393 renal, 114%; in the experiment on SF-268 CNS it was 110%. Further, the growth in the experiment on SF-295 CNS is 109%; with SF-539 CNS, 88.9%; with UACC-257 melanoma it was 110%; in the experiment with M14 melanoma it was 102%; in the experiment with HCT-15 colon, 97.8%; in the experiment with HT29 colon it was 104%. The growth in the experiment with SNB-75 CNS is 127%; with SNB-19 CNS, 94.4%; with U251 CNS it was 110%; in the experiment on PC-3 prostate it was 102%; with SK-MEL-5 melanoma it was 107%; with UACC-62 melanoma, 102%. Further, the values for the growth in the experiment with LOX IMVI melanoma and in the experiment on SK-MEL-28 melanoma were 107% and 117%, respectively.

Take `COc1cc2c(c(OC)c1OC)CCC(c1cccc(C(=O)Nc3cccc(Br)c3)c1)O2` (stereo not given): the growth in the experiment with DU-145 prostate was 85.1%; in the experiment with K-562 leukemia it was 52.1%; in the experiment with MALME-3M melanoma, 102%; in the experiment on MDA-MB-231 breast, 17.6%; with RXF 393 renal, 78.6%; in the experiment with SF-268 CNS it was 67.1%. Moreover, the growth was 64.5% in the experiment with SF-295 CNS; 99.4% in the experiment on SF-539 CNS; 74.1% in the experiment on UACC-257 melanoma; 73.9% with M14 melanoma; 67% in the experiment on HCT-15 colon; 58.1% in the experiment on HT29 colon. For the same compound, the growth in the experiment on SNB-75 CNS is 69%; with SNB-19 CNS it was 81.6%; in the experiment with U251 CNS it was 71.5%; in the experiment with PC-3 prostate it was 49.1%; with SK-MEL-5 melanoma it was 55.6%; with UACC-62 melanoma it was 52.8%. The figures for the growth in the experiment on LOX IMVI melanoma and with SK-MEL-28 melanoma were 74% and 87.9%, respectively.

For the compound `COc1ccc(-c2nc3c(c(-c4ccccc4)nn3-c3ccccc3)c(-c3ccc(N4CCOCC4)cc3)c2C#N)cc1`, the growth in the experiment on DU-145 prostate is 106%; with K-562 leukemia, 96.9%; in the experiment with MALME-3M melanoma, 103%; with MDA-MB-231 breast, 107%; with RXF 393 renal, 38.6%; in the experiment on SF-268 CNS, 112%. The growth with SF-295 CNS is 91.6%; in the experiment on SF-539 CNS, 85.9%; in the experiment with UACC-257 melanoma it was 101%; with M14 melanoma it was 101%; in the experiment on HCT-15 colon, 91.4%; with HT29 colon, 105%. In addition, the growth is 105% with SNB-75 CNS; 103% with SNB-19 CNS; 84.8% in the experiment on U251 CNS; 101% in the experiment on PC-3 prostate; 101% in the experiment with SK-MEL-5 melanoma; 91.1% in the experiment on UACC-62 melanoma. Also, the values for the growth in the experiment on LOX IMVI melanoma and in the experiment with SK-MEL-28 melanoma were 92.2% and 100%, respectively.

Consider `C=C1C(=O)O[C@H]2[C@H]1CC/C(COC(=O)NCc1ccc(Cn3c(=O)sn(CCI)c3=O)cc1)=C\CC[C@@]1(C)O[C@@H]21`, for which the growth is 17.2% with DU-145 prostate; 0.268% (active) in the experiment on K-562 leukemia; -49.9% (active) in the experiment on MALME-3M melanoma; 61% in the experiment on MDA-MB-231 breast; 0.0448% (active) in the experiment on RXF 393 renal; 71.7% in the experiment with SF-268 CNS. Besides, the growth was 106% with SF-295 CNS; 78.8% in the experiment with SF-539 CNS; 45.9% in the experiment on UACC-257 melanoma; 15.7% with M14 melanoma; 41.1% in the experiment with HCT-15 colon; 39.8% with HT29 colon. In addition, the growth was 81.2% with SNB-75 CNS; 97.2% with SNB-19 CNS; 73.3% in the experiment with U251 CNS; 75.6% with PC-3 prostate; 98.8% with SK-MEL-5 melanoma; 65.4% in the experiment on UACC-62 melanoma. Further, the growth with LOX IMVI melanoma is 35.1%; with SK-MEL-28 melanoma it was 55.5%.

As to `O=C(/C=C(/C=C/c1cccc2[nH]ccc12)OB(F)F)/C=C/c1cccc2[nH]ccc12`, the growth in the experiment on DU-145 prostate was 2.94% (active); with K-562 leukemia it was -2.54% (active); with MALME-3M melanoma, -26.9% (active); in the experiment on MDA-MB-231 breast, -10.7% (active); with RXF 393 renal, -87.2% (active); with SF-268 CNS, 2.01% (active). Besides, the growth in the experiment with SF-295 CNS is -49.5% (active); with SF-539 CNS, -25.8% (active); with UACC-257 melanoma, -47.3% (active); in the experiment on M14 melanoma it was -34.2% (active); in the experiment with HCT-15 colon it was -58.4% (active); in the experiment on HT29 colon, -52.8% (active). In addition, the growth is -40.4% (active) in the experiment on SNB-75 CNS; -7.8% (active) in the experiment on SNB-19 CNS; -87% (active) in the experiment on U251 CNS; -42.5% (active) with PC-3 prostate; -78.3% (active) in the experiment with SK-MEL-5 melanoma; -51.8% (active) with UACC-62 melanoma. The growth is -81.1% (active) in the experiment on LOX IMVI melanoma and -14.3% (active) with SK-MEL-28 melanoma.

Consider `CO/N=C(/C)c1ccc(NC(=O)CSc2nnc(-c3ccncc3)n2-c2ccccc2)cc1`, for which the growth in the experiment on DU-145 prostate was 52%; in the experiment on K-562 leukemia it was 91.6%; in the experiment on MALME-3M melanoma, 32.2%; in the experiment on MDA-MB-231 breast, 42.7%; with RXF 393 renal, 4.02% (active); in the experiment on SF-268 CNS, 13.4%. Also, the growth with SF-295 CNS was 33%; in the experiment with SF-539 CNS, -31.2% (active); in the experiment on UACC-257 melanoma, 50.6%; in the experiment with M14 melanoma, 74.8%; with HCT-15 colon, 73%; in the experiment with HT29 colon it was 78%. For the same compound, the growth in the experiment with SNB-75 CNS was -16.6% (active); in the experiment with SNB-19 CNS, 30.4%; in the experiment on U251 CNS, 17.4%; with PC-3 prostate, 49.9%; with SK-MEL-5 melanoma, 25.2%; with UACC-62 melanoma, 26.1%. For the same compound, the results for the growth in the experiment with LOX IMVI melanoma and with SK-MEL-28 melanoma were 65.5% and 64.9%, respectively.

On to `N#Cc1c(NC(=O)c2ccccc2)sc2c1CCC(=O)C2`, for which the growth with DU-145 prostate was 40.7%; in the experiment with K-562 leukemia, 4.06% (active); in the experiment on MALME-3M melanoma, -12.9% (active); in the experiment on MDA-MB-231 breast, -11.3% (active); with RXF 393 renal, -1.37% (active); with SF-268 CNS, 16%. Further, the growth in the experiment on SF-295 CNS is 21.7%; in the experiment with SF-539 CNS it was -28.4% (active); in the experiment with UACC-257 melanoma, 2.08% (active); in the experiment on M14 melanoma it was 14%; in the experiment on HCT-15 colon, -3.43% (active); in the experiment with HT29 colon it was 14.1%. The growth is -6.39% (active) with SNB-75 CNS; 19.1% in the experiment with SNB-19 CNS; 13.4% in the experiment with U251 CNS; 12% with PC-3 prostate; -75.8% (active) with SK-MEL-5 melanoma; 1.83% (active) in the experiment on UACC-62 melanoma. In addition, the values for the growth with LOX IMVI melanoma and in the experiment with SK-MEL-28 melanoma were 6.26% (active) and 17.5%, respectively.

For the compound `COc1ccc(-c2nc(SCC(C)C)nc(N/N=C\c3ccc(F)cc3)c2C#N)cc1`, the growth in the experiment on DU-145 prostate was 94.3%; with K-562 leukemia, 94%; in the experiment on MALME-3M melanoma it was 81%; with MDA-MB-231 breast it was 93.1%; in the experiment on RXF 393 renal, 111%; in the experiment on SF-268 CNS, 86.6%. The growth with SF-295 CNS is 75.8%; in the experiment with SF-539 CNS it was 91.6%; in the experiment on UACC-257 melanoma, 102%; with M14 melanoma, 92.7%; in the experiment on HCT-15 colon, 85.3%; in the experiment with HT29 colon, 90.5%. The growth is 80% in the experiment on SNB-75 CNS; 81% in the experiment on SNB-19 CNS; 94.5% in the experiment with U251 CNS; 84.9% with PC-3 prostate; 103% in the experiment with SK-MEL-5 melanoma; 88.6% with UACC-62 melanoma. The growth with LOX IMVI melanoma was 97.4%; in the experiment with SK-MEL-28 melanoma, 98.8%.
